TDP1 cell noCPT: qHTS for Inhibitors of human tyrosyl-DNA phosphodiesterase 1 (TDP1): qHTS in cells in absence of CPT; Potency, µM (highest dose often 46.2 µM), inactives show at the top dose activity change, negative = growth inhibition, usual class: inhibitors; 15% of 420,000 active; DT40 Tdp1-/- hTDP1 cells, no CPT, ATP luminescence, 48 h; note: potency is the fitted concentration of half-maximal effect; nearly all actives have a fitted effect of over 55% in size
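Readout: luminescence from CellTiter-Glo after 30 min in the dark at RT. Cells: DT40 Tdp1-/- with stable hTDP1, 400/well. Exposure: compounds alone, ≥48 hr, 37 °C.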
TDP1 cell CPT: DT40-hTDP1 cell growth loss with CPT | 12% of 420,000 active | Potency, µM (top dose mostly 46.2 µM), for the others: at the highest dose activity change, negative = growth inhibition, actives largely listed as inhibitors | chicken DT40 Tdp1-/-;hTDP1 cells + 20 nM CPT, ATP luminescence, 48 h | AID 686979; note: potency is the fitted concentration of half-maximal effect; nearly all actives have a fitted effect of over 55% in size
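Chicken DT40 Tdp1-/- cells stably complemented with human TDP1 were seeded at 400 cells/well in medium containing 20 nM camptothecin, exposed to pin-transferred compounds, and grown at 37 °C for at least 48 hr. Viability was read as ATP luminescence.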
Gal4-VP16 FLuc: counter-screen for ROR gamma inhibitors: Gal4-VP16 reporter; Drosophila S2 Gal4-VP16 UAS-luciferase, luminescence, 20 h; Potency, µM (top dose mostly 53.6 µM), without a hit: at the highest dose activity, negative = inhibition, actives largely listed as inhibitors; 3.5% of 310,000 active; AID 2546;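 note: Gal4-VP16 expression switched on by copper sulfate through the metallothionein promoter; potency is the fitted concentration of half-maximal effect; nearly all actives have a fitted effect of over 50% in size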
LDHA block: blocks human lactate dehydrogenase A; P00338; purified LDHA, NADH/diaphorase-resazurin fluorescence; stronger effect = lower value; activity change, % (values are at about 110 or 230 µM); 0.15% of 480,000 active; AID 1347041; in the data active = activity change below about -30%; inconclusive = mostly about -25% to -30%;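 note: plate controls were DMSO wells for no effect and wells without enzyme for full effect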
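Enzyme activity of human lactate dehydrogenase 5 (2 nM; 0.06 mM NADH, 0.2 mM pyruvate, 5 min, RT) is measured via a resazurin/diaphorase fluorescence readout of residual NADH.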
IL-1B inflam inh: inhibitors of inflammasome signaling (IL-1 beta secretion); THP-1 LPS/ATP IL-1B secretion, AlphaLISA, 16 h; stronger effect = lower value; activity change, % at 57.5 µM; 4.7% of 360,000 active; in the data active = activity change below about -50%; inconclusive = mostly about -30% to -49%
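Secreted IL-1B measured by AlphaLISA bead assay after 16 h compound exposure of THP-1 cells; compounds (final up to 57.5 uM) added 1 h before LPS (250 ng/mL) and ATP (1.25 mM) stimulation; lower signal means less secretion.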
RORgamma inh: blocks mouse ROR gamma transcriptional activity | P51450 | Drosophila S2 Gal4-RORgamma UAS-luciferase reporter, 20 h | Potency, µM (top dose mostly 53.6 µM), without a hit: at the top dose activity change, negative = inhibition, hits mostly inhibitors | 5.4% of 310,000 active; note: potency is the fitted concentration of half-maximal effect; nearly all actives have a fitted effect of over 60% in size
Target sequence (P51450 whole entry, looked up, the tested form may be a part): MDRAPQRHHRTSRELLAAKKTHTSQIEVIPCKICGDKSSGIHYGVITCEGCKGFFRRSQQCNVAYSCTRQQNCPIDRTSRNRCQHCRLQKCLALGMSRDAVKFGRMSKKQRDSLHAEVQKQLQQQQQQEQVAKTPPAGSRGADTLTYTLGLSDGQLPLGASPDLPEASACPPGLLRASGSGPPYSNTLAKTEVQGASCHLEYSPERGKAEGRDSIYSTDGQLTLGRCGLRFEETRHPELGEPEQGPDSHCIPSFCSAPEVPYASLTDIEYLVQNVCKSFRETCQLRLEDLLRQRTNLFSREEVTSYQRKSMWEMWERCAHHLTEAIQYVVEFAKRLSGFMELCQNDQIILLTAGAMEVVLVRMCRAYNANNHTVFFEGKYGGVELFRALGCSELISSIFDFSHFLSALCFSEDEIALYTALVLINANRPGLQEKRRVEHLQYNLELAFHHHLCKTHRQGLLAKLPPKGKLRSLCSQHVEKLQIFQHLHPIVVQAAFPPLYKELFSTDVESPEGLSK
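Schneider cells (Drosophila), stable Gal4 DBD–ROR gamma + UAS-luc; 1 hr cmpd preincubation; Cu2+ induction 700 uM final; 20 hr ambient; luminescence.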
* = called active by the depositor; ? = inconclusive; nt = not tested or not shown. Compounds with a hit are over-represented: about 18% of the library has one in this group of screens. Unless noted, calls come from the whole dose curve; as a rule, active = well fitted curve in the direction sought with a large enough effect; inconclusive = small, poorly fitted or top-dose-only effect, or another doubt; inactive = no such curve, though single readings can be large; an effect the other way counts as inactive or inconclusive. Unless noted, % is set by controls: 0 for no effect and ±100 for the full control effect.

SMILES	TDP1 cell noCPT	TDP1 cell CPT	Gal4-VP16 FLuc	LDHA block	IL-1B inflam inh	RORgamma inh
COc1ccc(OCCN2CCC(C(=O)NC(c3ccc(OC)cc3)c3ccccn3)CC2)cc1 (stereo not given)	-23.0%	-13.8%	nt	-1.6	-7.8	nt
COc1cccc(NC(=O)CN(C)CC(=O)Nc2ccccc2C)c1	nt	nt	nt	-6.4	nt	nt
CCOc1ccc(-c2nnc(SCc3nc4ccccc4o3)o2)cc1	nt	nt	nt	0.0	nt	nt
C/C(=N\Nc1ccccc1)c1cccc([N+](=O)[O-])c1	nt	nt	nt	14.3	nt	nt
CC(OC(=O)c1cncc(Br)c1)C(=O)C12CC3CC(CC(C3)C1)C2 (stereo not given)	nt	nt	nt	-23.9	nt	nt
CCN(CC)CCNc1ncnc2c1oc1nc(C)c3c(c12)CC(C)(C)OC3	nt	nt	nt	3.3	nt	nt
O=C(CN1CCN(c2ccc(O)cc2)CC1)Nc1cccc(S(=O)(=O)N2CCCC2)c1	nt	nt	nt	47.5	nt	nt
COc1ccc2c(Sc3ccccc3)c(C(=O)NCc3ccc(OC(C)C)cc3)[nH]c2c1	?	?	nt	1.0	nt	nt
CC(C)(C)c1ccc(C(=O)N/C(=C\c2cccs2)C(=O)N2CCOCC2)cc1	20.6µM*	-28.5%	-6.9%	0.6	5.6	20.1%
O=S(=O)(Nc1ccccc1)c1ccc(-c2cnc(C3CC3)o2)cc1	2.31µM*	3.66µM*	-7.9%	0.4	9.5	0.6%
COC(=O)N/N=C/c1cn(Cc2ccccc2F)c2ccccc12	?	-2.7%	-1.8%	3.3	-74.7*	29.3%
COc1ccc(CC2(CO)CCN(Cc3cnc(-c4ccccc4C)nc3)CC2)cc1	13µM*	?	17.1%	-8.1	4.3	38.5%
C#CCOCCOCCOCCNc1nc(N2CCN(C(=O)Cn3cc(CCO)nn3)CC2)nc(N2CCN(C(=O)Cn3cc(CC(C)O)nn3)CC2)n1 (stereo not given)	-9.4%	-2.9%	nt	3.8	-3.4	nt
COc1ccc(C)cc1NC(=S)NC(C)c1ccc(OC)c(OC)c1 (stereo not given)	?	?	10µM*	-0.8	-26.0	2.82µM*
CO[C@H]1C=CO[C@@]2(C)Oc3c(C)c(O)c4c(O)c(c5c(nc6cc(C)ccn65)c4c3C2=O)NC(=O)C(C)=CC=C[C@H](C)[C@H](O)[C@@H](C)[C@@H](O)[C@@H](C)[C@H](OC(C)=O)[C@@H]1C	nt	nt	-10.1%	nt	nt	0.1%
CCc1nc(OCc2ccco2)c2sc3nc4c(cc3c2n1)COC(C)(C)C4	16.4µM*	25.9µM*	-21.0%	-2.3	3.7	?
Cc1ccc2[nH]cc(CCNC(=O)/C=C/c3ccccc3F)c2c1	nt	nt	nt	7.7	nt	nt
COC(=O)CSc1nnc(-c2ccc(S(=O)(=O)N3CCCC3)cc2)o1	-10.7%	14.3%	-3.5%	-0.5	-51.5*	-28.3%
CCc1ccc(/C=N/Nc2ncnc3nc[nH]c23)cc1	?	?	-27.2%	1.4	75.7	-23.4%
COc1ccccc1OCCCN1C(=O)C(=O)c2cccc(C)c21	1.46µM*	4.61µM*	?	-0.9	21.4	-14.1%
CC(C)Oc1cccc(C(=O)C2CCCN(Cc3cnn(C(C)C)c3)C2)c1 (stereo not given)	?	?	-12.0%	-6.1	-2.2	-23.3%
N#C/C(=C/c1ccc(N2CCCCCC2)o1)c1ccc(F)cc1	4.61µM*	5.17µM*	nt	11.4	-69.5*	nt
NCc1cc(Cl)c2c(c1)OCCCO2	nt	nt	nt	-0.3	nt	nt
Cc1ccc(CS(=O)Cc2ccc(F)cc2)cc1 (stereo not given)	nt	nt	nt	10.0	nt	nt
COc1ccc(C(=O)CC(SCC(NC(C)=O)C(=O)O)c2ccc(Cl)cc2)cc1OC (stereo not given)	?	14.6µM*	18.6%	-5.1	-88.1*	?
SMILES	TDP1 cell noCPT	TDP1 cell CPT	Gal4-VP16 FLuc	LDHA block	IL-1B inflam inh	RORgamma inh
O=C(CSc1nnc(CCc2ccccc2)n1-c1ccc(Cl)cc1)NCc1ccccc1	16.4µM*	16.4µM*	-18.0%	4.2	-6.6	-43.2%
CC(=O)c1ccc(NC(=O)c2ccccc2SC(C)C)cc1	nt	nt	nt	-2.3	nt	nt
CC(C)(CO)NC(=O)c1nc(-c2ccc(COc3ccc4c(c3)OCO4)cc2)no1	nt	nt	nt	1.9	nt	nt
CN(CCOc1ccc(F)cc1)C(=O)c1cn(C)c2ccccc12	nt	nt	nt	10.4	nt	nt
CCOC(=O)C1CCN(c2ncnc3c2c(-c2ccccc2)cn3-c2ccccc2)CC1	23.1µM*	?	-11.0%	-4.0	-20.5	32.8%
O=C(CCCSc1nc2ccccc2c(=O)[nH]1)c1ccccc1	14.6µM*	?	-0.8%	1.0	42.9	12.8%
O=C(Nc1ccccc1C(=O)NC1CCCC1)c1ccnc(-n2cncn2)c1	nt	nt	nt	0.6	nt	nt
CC/C(=N\NC(=S)Nc1cccc(C)c1)c1ccccc1	5.17µM*	13µM*	?	-3.3	-4.5	?
COc1ccccc1NC(=O)N1CCC(c2nc3cc(C)c(C)cc3[nH]2)CC1	1.84µM*	3.66µM*	-19.8%	4.7	23.7	9.9%
O=[N+]([O-])/C(C(Cl)=C(Cl)Cl)=C(/Sc1ccccc1)N1CCCCC1	13µM*	?	6.4%	-3.7	-88.7*	43.8%
CC1CCC(NC(=O)c2cc3ccccc3c(Cl)n2)CC1 (stereo not given)	nt	nt	nt	-4.2	nt	nt
CC(=O)Oc1cc2cccc(OC(C)=O)c(=O)c2c(OC(C)=O)c1OC(C)=O	18.4µM*	4.61µM*	-11.5%	-0.7	11.2	-32.4%
O=C(NCc1cccc(Cl)c1)C1Cc2c(-c3ccccc3Oc3ccccc3)ccnc2O1 (stereo not given)	?	23.1µM*	nt	0.9	-11.7	nt
Cc1ccc(NC(=O)C(=O)NCC(c2cccnc2)N2CCc3ccccc3C2)cc1 (stereo not given)	16.4µM*	20.6µM*	nt	4.8	nt	nt
CCc1nc2c(sc3nc4c(cc32)COC(C)(C)C4)c(=O)n1Cc1ccco1	23.1µM*	23.1µM*	-8.7%	2.6	0.0	-1.3%
CCN1CCC(N(Cc2cccc(OC)c2)C(=O)Nc2cccc(C(F)(F)F)c2)CC1	20.6µM*	?	nt	-0.9	nt	nt
Cc1ccccc1CC(=O)N(C)Cc1ccsc1	nt	nt	nt	6.6	nt	nt
Cc1cccnc1NC(=O)c1cccc(S(=O)(=O)N2CCCc3ccccc32)c1	?	?	?	-2.3	-9.8	11.2µM*
CC(=O)Nc1cccc(-c2cc(NC(C)=O)c3ncc(-c4ccc(F)cc4)n3c2)c1	14.6µM*	?	nt	-1.0	22.4	nt
CN(CC(=O)Nc1ccc(Cl)c(C(F)(F)F)c1)C(=O)CC1Sc2ccccc2NC1=O (stereo not given)	13µM*	13µM*	?	-2.7	?	?
O=C(CSc1nnc(CCc2nc3ccccc3[nH]2)n1-c1ccccc1)NCc1ccccc1	?	-22.5%	?	-5.7	-2.4	?
CC1CCN(S(=O)(=O)c2ccc3c(c2)C(Cl)(Cl)C(=O)N3)CC1	16.4µM*	10.3µM*	nt	14.7	-28.1	nt
